The nature of assay [1]: Quantitative High-Throughput drug screen in 47 multiple myeloma cell lines against the NCATS MIPE library collection: MOLP8_DSMZ cell viability assay (AID 1918977). Also: nearly all actives have a fitted effect of over 45% in size. A digest of the protocol: (§1)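 Readout: median RLU from CellTiter-Glo after 5 min at room temperature. Preceding step was 48 h drug treatment of 500 cells/well at 37 °C, 5% CO2, with DMSO-only and media-only control wells.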

The nature of assay [2]: Quantitative High-Throughput drug screen in 47 multiple myeloma cell lines against the NCATS MIPE library collection: NCIH929_DSMZ cell viability assay (AID 1918978). Also: nearly all actives have a fitted effect of over 35% in size. A digest of the protocol:
as §1

The nature of assay [3]: Quantitative High-Throughput drug screen in 47 multiple myeloma cell lines against the NCATS MIPE library collection: OCIMY1_PLB cell viability assay (AID 1918979). Also: nearly all actives have a fitted effect of over 35% in size. As to viability: series mostly up to about 46 µM. An outline of the steps:
as §1

Assay [4] can be described thus: Quantitative High-Throughput drug screen in 47 multiple myeloma cell lines against the NCATS MIPE library collection: MM1S_ATCC cell viability assay (AID 1918980). Also: nearly all actives have a fitted effect of over 45% in size. A digest of the protocol:
as §1

Assay [5] is described as follows: Quantitative High-Throughput drug screen in 47 multiple myeloma cell lines against the NCATS MIPE library collection: KMS28PE_JCRB cell viability assay (AID 1918983). Also: nearly all actives have a fitted effect of over 35% in size. A digest of the protocol:
as §1

Assay [6] can be described thus: Quantitative High-Throughput drug screen in 47 multiple myeloma cell lines against the NCATS MIPE library collection: MMM1_PLB cell viability assay (AID 1918976). Also: nearly all actives have a fitted effect of over 35% in size. A digest of the protocol: as §1
Assay [7] is described as follows: Quantitative High-Throughput drug screen in 47 multiple myeloma cell lines against the NCATS MIPE library collection: LP1_DSMZ cell viability assay (AID 1918982). Also: nearly all actives have a fitted effect of over 35% in size. A digest of the protocol:
as §1

Assay [8] in a line: Quantitative High-Throughput drug screen in 47 multiple myeloma cell lines against the NCATS MIPE library collection: L363_DSMZ cell viability assay (AID 1918984). Also: nearly all actives have a fitted effect of over 40% in size. A digest of the protocol:
as §1

Assay [9] in a line: Quantitative High-Throughput drug screen in 47 multiple myeloma cell lines against the NCATS MIPE library collection: KMS26_JCRB cell viability assay (AID 1918975). Also: nearly all actives have a fitted effect of over 45% in size. An outline of the steps:
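Relative luminescence from CellTiter-Glo served as the viability signal, referenced to DMSO-treated (100%) and cell-free medium (0%) controls. Treatment lasted 48 hours at 37C with 500 cells per well.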

Assay [10] in a line: Quantitative High-Throughput drug screen in 47 multiple myeloma cell lines against the NCATS MIPE library collection: MM1R_ATCC cell viability assay (AID 1918981). Also: nearly all actives have a fitted effect of over 35% in size. A digest of the protocol:
as §1

Here are results for 40 compounds from PubChem BioAssay (NCATS).

Inconclusive results are not listed. The source made the active and inactive calls. Calls follow the shape of the dose curve; as a rule, active = well fitted curve in the direction sought with a large enough effect; inconclusive = small, poorly fitted or top-dose-only effect, or another doubt; inactive = no such curve, though single readings can be large; an effect the other way counts as inactive or inconclusive.
Potency is read from the fitted curve at half-maximal effect.

Turning to `COC(=O)C[C@](O)(CCCC(C)(C)O)C(=O)O[C@@H]1C(OC)=C[C@]23CCCN2CCc2cc4c(cc2[C@H]13)OCO4`, the Potency result in assay [1], in assay [2], in assay [3], in assay [4] and in assay [5] was “inactive” in each case.
Regarding `COc1ccc(C=Cc2cc(OC)c(OC)c(OC)c2)cc1O`, the Potency entry in assay [6], in assay [2], in assay [3], in assay [7] and in assay [8] was “inactive” throughout.
Consider `COc1ccc(C(=O)CC2(O)C(=O)Nc3c(Cl)ccc(Cl)c32)cc1` (configuration not stated), for which the Potency in assay [9] is 2.96 µM (active); in assay [2], 18.7 µM (active); in [4], 18.7 µM (active); in [5], 3.72 µM (active); in assay [8], 1.66 µM (active).
Consider `O=C(NCCCNc1nc(Nc2cccc(NC(=O)N3CCCC3)c2)ncc1I)c1cccs1`, for which the Potency in [6] is 23.5 µM (active); in [1] it was 5.26 µM (active); in assay [2], 5.9 µM (active); in [3], 18.7 µM (active); in assay [4], 18.7 µM (active); in [10], 20.9 µM (active). The Potency in [7] and in assay [5] was 18.7 µM (active) each time.
Regarding `CC1COC2(CCN(c3nc(=O)c4cc(C(F)(F)F)cc([N+](=O)[O-])c4s3)CC2)O1` (configuration not stated), the Potency result in assay [1], in assay [2], in assay [3], in assay [4], in assay [10] and in assay [5] was “inactive” throughout.
Consider `Cn1cc(-c2ccncc2)c(-c2ccc(OCc3ccc4ccccc4n3)cc2)n1`, for which the Potency is 7.43 µM (active) in assay [9], 14.8 µM (active) in [4] and 2.64 µM (active) in assay [8].
Regarding `O=C(O)c1ccc2c(c1)nc(Nc1cccc(Cl)c1)c1ccncc12`, the Potency in assay [6] was 14.8 µM (active); in assay [1], 10.5 µM (active); in assay [2], 3.72 µM (active); in assay [3] it was 18.7 µM (active); in [4], 6.62 µM (active); in assay [5] it was 13.2 µM (active). Moreover, the Potency in [8] was 4.69 µM (active).
On to `CC(C)(O)CCc1ccc(OCc2cc(-c3cccc(OC(F)F)c3)c3ncccc3c2)cc1`, for which the Potency result in assay [3], in assay [7], in assay [5] and in [8] was “inactive” in each case. The Potency in [4] was 14.8 µM (active).
With `CN(C)CC(C)(C)CNc1nn2c(-c3ccccc3)nnc2cc1C1CCC1`, the Potency in [4] is 0.166 µM (active).
For `C[C@]12CC[C@H](O)CC1=CCC1C2CC[C@]2(C)C(n3cnc4ccccc43)=CCC12` (some centres not stated), the Potency entry in assay [3], in [4] and in assay [8] was “inactive” in each case.
`CC(C)(C)c1cc(C(C)(C)C)c(NC(=O)c2c[nH]c3ccccc3c2=O)cc1O`: the Potency result in assay [2], in assay [3], in [4], in [10], in [7] and in assay [5] was “inactive” in each case.
In the case of `Clc1cccc(-n2nnnc2NCc2ccccc2Oc2ccccn2)c1Cl`, the Potency entry in assay [2], in assay [3], in assay [4], in [10] and in assay [5] was “inactive” throughout.
For `COc1cc(Nc2ncc(F)c(Nc3ccc4c(n3)N(COP(=O)(O)O)C(=O)C(C)(C)O4)n2)cc(OC)c1OC`, the values for the Potency in assay [2], in [4] and in assay [8] were 3.72 µM (active), 20.9 µM (active) and 2.35 µM (active), respectively.
For the compound `C=CCn1c(=O)c2cnc(Nc3ccc(N4CCN(C)CC4)cc3)nc2n1-c1cccc(C(C)(C)O)n1`, the Potency in assay [2] is 7.43 µM (active); in [10] it was 0.166 µM (active); in assay [5] it was 0.59 µM (active); in [8], 0.0833 µM (active).
For `CS(=O)(=O)c1ccc(-c2cnc(N)c(C(=O)Nc3ccccc3)n2)cc1`, the Potency entry in assay [2], in assay [3], in assay [7] and in assay [5] was “inactive” throughout. In [4], the Potency is 9.35 µM (active).
Regarding `COc1cc(C(C)C)c2c(c1)S(=O)(=O)N(COc1cc(=O)n3cccc(OCCN4CCCCC4)c3n1)C2=O`, the Potency in assay [2] is 20.9 µM (active); in assay [4], 11.8 µM (active); in [8] it was 18.7 µM (active). Also, in assay [3], the Potency entry was “inactive”.
In the case of `Nc1cccc(-c2cc3c(Oc4cccc(O)c4)ncnc3[nH]2)c1`, the Potency in assay [2] was 23.5 µM (active); in assay [4], 3.32 µM (active). Besides, the Potency entry in [8] is “inactive”.
Take `CC1(C)O[C@@H]2C[C@@H]3[C@H]4C[C@@H](F)C5=CC(=O)C=C[C@]5(C)[C@@]4(F)[C@@H](O)C[C@]3(C)[C@]2(C(=O)CO)O1`: the Potency entry in assay [2], in [3] and in assay [10] was “inactive” each time. Also, the results for the Potency in assay [4] and in assay [8] were 0.0118 µM (active) and 0.0372 µM (active), respectively.
As for `COc1ccc(-n2nc(C(N)=O)c3c2C(=O)N(c2ccc(N4CCCCC4=O)cc2)CC3)cc1`, the Potency entry in [2], in assay [3], in assay [10] and in [8] was “inactive” throughout.
With `COc1ccc(CC2SC(=O)NC2=O)cc1C(=O)NCc1ccc(C(F)(F)F)cc1` (configuration not stated), the Potency entry in assay [1], in [2], in assay [10], in [7] and in assay [5] was “inactive” throughout.
On to `c1ccc2c(CCNc3ccc(Nc4ccncc4)cc3)c[nH]c2c1`, for which the Potency in assay [2] was 20.9 µM (active); in [4], 2.96 µM (active); in assay [10] it was 3.32 µM (active); in assay [5] it was 18.7 µM (active); in assay [8], 4.69 µM (active). For the same compound, the Potency result in assay [3] is “inactive”.
Regarding `Cc1cnc(-c2cnc(NCCNc3ccc(C#N)cn3)nc2-c2ccc(Cl)cc2Cl)[nH]1`, in [2], the Potency was 10.5 µM (active). For the same compound, in assay [8], the Potency entry was “inactive”.
As for `CC(C)c1noc(N2CCC(COc3ccc(-c4ccc(S(C)(=O)=O)cc4)nc3)CC2)n1`, the Potency in assay [1] was 0.418 µM (active); in assay [10], 13.2 µM (active); in [5], 16.6 µM (active). Besides, the Potency result in assay [4] and in assay [8] was “inactive” throughout.
In the case of `O=c1c2ccccc2nc2n1CCc1c-2[nH]c2ccccc12`, the Potency entry in [1], in [3], in [7] and in [5] was “inactive” throughout.
In the case of `Cc1c(NC(=O)OC[C@@H]2COCCN2)cn2ncnc(Nc3ccc4c(cnn4Cc4cccc(F)c4)c3)c12`, the Potency in assay [2] is 18.7 µM (active); in assay [5] it was 16.6 µM (active). Besides, in assay [3], the Potency result is “inactive”.
In the case of `O=C(O)c1ccc2cc(-c3ccc(O)c(C45CC6CC(CC(C6)C4)C5)c3)ccc2c1`, the Potency in assay [1] is 1.32 µM (active); in assay [3], 16.6 µM (active); in assay [4] it was 1.32 µM (active); in assay [10] it was 0.662 µM (active); in [5], 3.32 µM (active); in [8], 0.833 µM (active).
For the compound `CCN(CC)CCCCNc1ncc2cc(-c3cc(OC)cc(OC)c3)c(NC(=O)NC(C)(C)C)nc2n1`, the Potency in assay [2] is 11.8 µM (active); in assay [4] it was 20.9 µM (active); in assay [10] it was 23.5 µM (active); in assay [7] it was 16.6 µM (active); in [5] it was 6.62 µM (active); in assay [8], 14.8 µM (active).
With `CC(=O)OCCN1C(=O)c2c(C)nc3ccc(S(=O)(=O)N4CCOCC4)cc3c2C1=O`, the Potency entry in [1], in assay [2], in assay [10], in assay [7], in [5] and in [8] was “inactive” throughout.
On to `CC(O)C1C(=O)N2C(C(=O)O)=C(SC3CNC(C(=O)N(C)C)C3)C(C)C12` (configuration not stated), for which the Potency entry in assay [2] and in assay [5] was “inactive” each time.
As to `CNC(=O)CN1CCC(Oc2cc3c(Nc4cccc(Cl)c4F)ncnc3cc2OC)CC1`, the Potency is 0.059 µM (active) in assay [2], 0.0105 µM (active) in assay [4] and 0.0833 µM (active) in [5].
As for `Nc1ccn([C@@H]2O[C@H](CO)[C@H](O)C2(F)F)c(=O)n1`, the Potency in assay [2] is 0.264 µM (active); in assay [4] it was 0.0187 µM (active); in assay [10] it was 0.0093 µM (active); in assay [5], 0.469 µM (active).
`COc1cccc(-c2ccc(NC(=O)C3=C(C(=O)O)CCC3)c(F)c2)c1`: the Potency in assay [2] is 20.9 µM (active); in [4], 3.72 µM (active); in [10] it was 23.5 µM (active). The Potency result in assay [3] and in [8] was “inactive” throughout.
On to `O=C(O)C1(Cc2cccc(Nc3nccs3)n2)CCC(Oc2cccc(Cl)c2F)CC1` (configuration not stated), for which, in assay [2], the Potency result is “inactive”. In addition, the Potency is 0.332 µM (active) in [4] and 0.469 µM (active) in assay [10].
With `COc1cccc(Nc2c(C(N)=O)cnc3c(C)cc(S(=O)(=O)c4cccc(C(=O)N(C)C)c4)cc23)c1`, the Potency entry in [2] and in assay [5] was “inactive” each time.
For `Nc1ccn([C@@H]2CS[C@H](CO)O2)c(=O)n1`, the Potency result in [1], in assay [10], in assay [5] and in assay [8] was “inactive” in each case. In addition, the Potency in assay [2] is 38.2 µM (active).
Take `NC(=O)c1c(OCc2c(F)cc(Br)cc2F)nsc1NC(=O)NCCCCN1CCCC1`: the Potency is 26.4 µM (active) in assay [1]; 9.35 µM (active) in assay [2]; 2.96 µM (active) in assay [4]; 20.9 µM (active) in assay [10]; 18.7 µM (active) in [5]. Also, the Potency result in assay [8] was “inactive”.
With `O=C1CCC[C@@H]2[C@H]3CCC[N+]4([O-])CCC[C@@H](CN12)[C@@H]34` (some centres not stated), the Potency result in assay [2], in assay [3], in assay [7], in [5] and in [8] was “inactive” throughout.
Regarding `Cc1c(Cn2c(C)nc3c(C(=O)O)cc(N4CCOCC4)cc32)cccc1C(F)(F)F`, the Potency result in [1] and in assay [5] was “inactive” each time. In addition, the Potency in assay [4] was 0.0662 µM (active).
With `Cc1c(C)n(Cc2ccc(-c3ccccc3C(=O)O)cc2)c2ccc(C(=O)N[C@@H](C)c3ccc([N+](=O)[O-])cc3)cc12`, the Potency in assay [2] was 26.4 µM (active); in assay [4], 5.26 µM (active); in assay [8] it was 0.0935 µM (active). Further, the Potency result in assay [7] and in [5] was “inactive” each time.
In the case of `Cc1cn2cc(C(=O)N(C)CCO)cc(N[C@@H]3CCOc4cccc(C)c43)c2n1`, the Potency result in assay [2], in assay [3], in assay [10] and in [5] was “inactive” each time.
